# Experimental data as given in PubChem BioAssay (Tox21).
# Values without a mark were called inactive. Records with an inconclusive call do not appear. A call without a number means that no potency is given here. The source made the active and inactive calls. Unless noted, the call rests on the fitted dose curve; in most records, active means well fitted curve in the direction sought with a large enough effect in the repeat runs; inconclusive means weak or mixed curves; inactive means no such curve, though single readings can be large; an effect the other way counts as inactive or inconclusive.
# Tests used:
# [1] = qHTS assay to identify small molecule antagonists of the estrogen related receptor (ERR) signaling pathway from Tox21 library - cell viability counter screen (AID 1224834); further: nearly all actives have a fitted effect of over 30% in size
# Outline: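 Cytotoxicity of test substances is gauged in the same ERR cells used for the antagonist screen, after 17.5 h of compound treatment at 37 C, by CellTiter-Fluor fluorescence measured after 30 min.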
# [2] = qHTS assay to identify small molecule agonists of the constitutive androstane receptor (CAR) signaling pathway - cell viability counter screen (AID 1224836); further: nearly all actives have a fitted effect of over 45% in size
# Outline: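 Fluorescence from CellTiter-Fluor indicates live cells after 23 h exposure. The human hepatoma line expresses hCAR and a CYP2B6-2.2kb reporter. Incubation medium contains 0.75 uM PK11195 (final).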
# [3] = qHTS assay to identify small molecule antagonists of the constitutive androstane receptor (CAR) signaling pathway - cell viability counter screen (AID 1224837); further: nearly all actives have a fitted effect of over 45% in size
# Outline: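 Multiplexed cytotoxicity read-out for the CAR antagonist screen: double-stable HepG2-CYP2B6-hCAR cells co-treated with 50 nM CITCO (final) and compound over 15 concentrations, incubated 23 hr, then assessed by CellTiter-Fluor fluorescence.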
# [4] = target: Nuclear receptor subfamily 1 group I member 3 (Homo sapiens) (UniProt Q14994); assay: qHTS assay to identify small molecule agonists of the constitutive androstane receptor (CAR) signaling pathway (AID 1224839);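 further: HepG2 cells stably carrying human CAR and a CYP2B6 luciferase reporter; nearly all actives have a fitted effect of over 15% in size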
# Sequence of Nuclear receptor subfamily 1 group I member 3 (Homo sapiens) (Q14994 whole entry, looked up): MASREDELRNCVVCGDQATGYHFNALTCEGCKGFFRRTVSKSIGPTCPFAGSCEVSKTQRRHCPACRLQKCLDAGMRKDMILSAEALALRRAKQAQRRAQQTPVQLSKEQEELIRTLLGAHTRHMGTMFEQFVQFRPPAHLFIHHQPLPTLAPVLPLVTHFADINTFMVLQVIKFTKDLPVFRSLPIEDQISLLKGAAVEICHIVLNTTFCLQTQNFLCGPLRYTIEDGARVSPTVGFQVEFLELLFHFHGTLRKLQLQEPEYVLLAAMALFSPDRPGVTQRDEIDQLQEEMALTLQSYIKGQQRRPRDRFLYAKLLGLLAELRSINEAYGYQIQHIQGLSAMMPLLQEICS
# Outline: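 Stable hCAR/CYP2B6-2.2kb HepG2 line in DMEM with 10% FBS; compounds (15 concentrations) and 0.75 uM PK11195 final, 24 h at 37 C/5% CO2, then ONE-Glo luminescence after 30 min.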
# [5] = qHTS assay to identify small molecule antagonists of the estrogen related receptor signaling pathway with the pleiotropic PPARgamma coactivator (PGC) from Tox21 10K library - cell viability counter screen (AID 1224840; active means well fitted cell-killing curve with a large enough effect in the repeat runs, not every such curve was filed as active; further: nearly all actives have a fitted effect of over 40% in size)
# Outline: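 Step one, plate 2,000 PGC/ERR cells per well; step two, incubate 6 h at 37 C/5% CO2; step three, pin-transfer compounds; step four, incubate 17.5 h; step five, add CellTiter-Fluor and read fluorescence after 30 min.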
# [6] = qHTS assay to identify small molecule antagonists of the estrogen related receptor signaling pathway with the pleiotropic PPARgamma coactivator (PGC) from Tox21 10K library (AID 1224841; call rule not given here; further: actives are mostly falling curves and most rising ones were filed inactive; nearly all actives have a fitted effect of over 50% in size)
# Outline: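 Antagonism in this quantitative HTS is taken from loss of luciferase signal in PGC/ERR cells. Cells (2,000/well) are treated with compounds in DMSO after a 6 h settling period and read by One-Glo luminescence after 18 h.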
# [7] = qHTS assay to identify small molecule agonists of the estrogen related receptor signaling pathway with the pleiotropic PPARgamma coactivator (PGC) from Tox21 10K library (AID 1224842); further: nearly all actives have a fitted effect of over 15% in size
# Outline: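 PGC/ERR reporter cell line, 2,000 cells per well, incubated 6 h at 37 C before 23 nL compound in DMSO was added. After 18 h at 37 C, One-Glo luminescence read following 30 min at room temperature.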
# [8] = target: Thyrotropin receptor (Homo sapiens) (UniProt P16473); assay: qHTS assay to identify small molecule agonists of the thyroid stimulating hormone receptor (TSHR) signaling pathway (AID 1224843; calls by dose curve; further: nearly all actives have a fitted effect of over 45% in size)
# Sequence of Thyrotropin receptor (Homo sapiens) (P16473 whole entry, looked up): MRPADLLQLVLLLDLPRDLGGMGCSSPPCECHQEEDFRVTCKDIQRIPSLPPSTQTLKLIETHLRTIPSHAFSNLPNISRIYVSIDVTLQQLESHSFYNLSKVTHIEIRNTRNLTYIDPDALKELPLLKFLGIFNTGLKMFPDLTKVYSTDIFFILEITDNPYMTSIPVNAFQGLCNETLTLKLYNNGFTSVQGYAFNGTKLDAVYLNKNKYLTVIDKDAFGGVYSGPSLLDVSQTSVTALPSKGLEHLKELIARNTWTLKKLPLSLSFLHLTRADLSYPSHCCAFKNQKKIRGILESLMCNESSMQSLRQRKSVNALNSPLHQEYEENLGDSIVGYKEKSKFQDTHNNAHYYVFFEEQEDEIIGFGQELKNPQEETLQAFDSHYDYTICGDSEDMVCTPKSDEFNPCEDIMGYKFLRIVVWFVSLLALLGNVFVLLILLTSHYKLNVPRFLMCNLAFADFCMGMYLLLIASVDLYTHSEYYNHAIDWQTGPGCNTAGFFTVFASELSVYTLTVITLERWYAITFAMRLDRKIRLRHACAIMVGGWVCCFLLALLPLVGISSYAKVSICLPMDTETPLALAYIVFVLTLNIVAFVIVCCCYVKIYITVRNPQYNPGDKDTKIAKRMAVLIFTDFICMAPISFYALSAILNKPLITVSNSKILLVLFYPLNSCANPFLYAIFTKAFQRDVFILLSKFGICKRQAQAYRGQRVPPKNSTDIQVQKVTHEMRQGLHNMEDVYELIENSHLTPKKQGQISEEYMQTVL
# Outline: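 Steps: seed 800 TSHR-HEK293 cells per well; add test compound and hold 30 min at ambient temperature; dispense cAMP-d2 then anti-cAMP cryptate; incubate 1 h at ambient; measure fluorescence intensity.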
# [9] = qHTS assay to identify small molecule agonists of the hypoxia (HIF-1) signaling pathway - cell viability counter screen (AID 1224844; calls by dose curve; further: nearly all actives have a fitted effect of over 50% in size)
# Outline: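 Tox21 10K compounds were added to HRE-bla ME-180 cells (0.5% dialyzed FBS) and incubated 17 hrs at 37C; ATP-based CellTiter-Glo luminescence then reported cell viability in the same wells.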
# [10] = qHTS assay to identify small molecule agonists of H2AX (AID 1224845; active means well fitted activation curve with a large enough effect in the signal ratio in the repeat runs, not every such curve was filed as active; the % refers to the signal ratio)
# Outline: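 Wild-type CHO-K1 cells, plated overnight, exposed 3hr at 37C to 15 concentrations (0.76% DMSO final). Lysed, then HTRF anti-pH2AX (S139) cryptate and anti-H2AX-d2 antibodies, 24 hr room temperature; 665/620 nm emission read.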
# [11] = qHTS assay to identify small molecule agonists of H2AX - cell viability counter screen (AID 1224847; calls by dose curve; further: top concentration of the series differs between compounds; nearly all actives have a fitted effect of over 30% in size)
# Outline: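 Viability of CHO-K1 (wild type) cells after 3 hr compound exposure was measured by CellTiter-Glo luminescence.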
# [12] = qHTS assay to identify small molecule agonists of the estrogen related receptor (ERR) signaling pathway from Tox21 library (AID 1224849; calls by dose curve; further: nearly all actives have a fitted effect of over 15% in size); conditions: ERR reporter cell line, ONE-Glo luciferase, 18 h; at 92.4 µM (top of the series) unless noted
# Outline: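 Agonist signal is luciferase luminescence from an ERR reporter cell line treated 18 h at 37 C with DMSO-dissolved compounds, read 30 min after ONE-Glo addition at room temperature.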
# [13] = qHTS RealTime-Glo MT Cell Viability Assay in HepG2 cells - 24 hour (AID 1224867); further: nearly all actives have a fitted effect of over 50% in size
# Outline: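 Luminescence read-out: viable HepG2 cells reduce a prosubstrate to a NanoLuc substrate, giving a signal proportional to live cell number. Reads taken at 0, 8, 16, 24, 32 and 40 h of compound exposure at 37 C.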
# [14] = qHTS RealTime-Glo MT Cell Viability Assay in HEK293 cells - 32 hour (AID 1224868); further: nearly all actives have a fitted effect of over 50% in size; further: potency means the concentration at half of the fitted maximal effect
# Outline: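 Nonlytic real-time viability readout: viable cells convert prosubstrate to NanoLuc substrate, giving luminescence proportional to live cell number. HEK293, 600 cells/well, compound added after 5 h, continuous culture at 37 C.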
# [15] = A CellTox Green Cytotoxicity Assay to monitor cytotoxicity in HEK293 cells - 0 hour (AID 1224869); further: nearly all actives have a fitted effect of over 50% in size
# Outline: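 Cytotoxicity was tracked continuously in HEK293 cells by a DNA-binding dye excluded from viable cells. Compounds were transferred in DMSO 5 h after seeding; fluorescence was recorded at intervals up to 40 h.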
# [16] = qHTS assay to identify small molecule agonists of the hypoxia (HIF-1) signaling pathway (AID 1224846; active means well fitted activation curve with a large enough effect in the signal ratio in the repeat runs, not every such curve was filed as active; the % refers to the signal ratio)
# Outline: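 Steps: seed ME-180 HRE-bla cells (2,000/well, 0.5% dialyzed FBS); incubate 5 hrs at 37C; pin-transfer compounds or DMSO; incubate 17 hrs; add LiveBLAzer B/G substrate CCF4-AM; measure reporter activation by FRET.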
# [17] = qHTS RealTime-Glo MT Cell Viability Assay in HepG2 cells - 40 hour (AID 1224870); further: nearly all actives have a fitted effect of over 50% in size
# Outline: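 HepG2 cells (600/well) mixed with RealTime-Glo MT reagent, settled 5 h at 37 C/5% CO2 before compound addition. Nonlytic NanoLuc luminescence from viable-cell prosubstrate reduction read repeatedly during 40 h treatment at 37 C.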
# [18] = target: Luciferin 4-monooxygenase (Photinus pyralis) (UniProt P08659); assay: qHTS assay to identify small molecule inhibitors of firefly luciferase (AID 1224835); further: nearly all actives have a fitted effect of over 25% in size
# Sequence of Luciferin 4-monooxygenase (Photinus pyralis) (P08659 whole entry, looked up): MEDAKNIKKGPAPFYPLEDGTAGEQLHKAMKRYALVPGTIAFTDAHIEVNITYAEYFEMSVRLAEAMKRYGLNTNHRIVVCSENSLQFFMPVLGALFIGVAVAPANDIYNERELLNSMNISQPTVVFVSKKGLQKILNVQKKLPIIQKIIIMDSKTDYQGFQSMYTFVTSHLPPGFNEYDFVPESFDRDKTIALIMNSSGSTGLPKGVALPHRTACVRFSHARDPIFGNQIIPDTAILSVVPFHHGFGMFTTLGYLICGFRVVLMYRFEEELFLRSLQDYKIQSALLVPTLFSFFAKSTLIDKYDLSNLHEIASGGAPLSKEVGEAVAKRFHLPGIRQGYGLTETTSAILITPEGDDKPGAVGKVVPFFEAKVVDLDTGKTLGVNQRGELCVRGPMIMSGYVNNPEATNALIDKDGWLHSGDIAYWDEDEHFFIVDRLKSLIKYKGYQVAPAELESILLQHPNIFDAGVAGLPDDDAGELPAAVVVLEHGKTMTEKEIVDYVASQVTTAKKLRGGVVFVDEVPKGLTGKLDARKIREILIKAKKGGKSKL
# Outline: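 Biochemical qHTS: compounds run as interplate titrations against purified firefly enzyme, with D-luciferin and ATP each at its KM concentration. Light output recorded by CCD imaging.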
# [19] = qHTS assay to identify small molecule antagonists of the estrogen related receptor (ERR) signaling pathway from Tox21 library (AID 1224848); further: nearly all actives have a fitted effect of over 50% in size; further: potency means the concentration at half of the fitted maximal effect
# Outline: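 Luminescent reporter read-out (ONE-Glo) from NTP's ERR cell line after 18 h treatment at 37 C with DMSO-dissolved Tox21 compounds; cells pre-plated 6 h beforehand at 2,000 per well.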
# [20] = target: Nuclear receptor subfamily 1 group I member 3 (Homo sapiens) (UniProt Q14994); assay: qHTS assay to identify small molecule antagonists of the constitutive androstane receptor (CAR) signaling pathway (AID 1224838); further: nearly all actives have a fitted effect of over 40% in size
# Outline: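 Compounds were titrated across 15 concentrations onto HepG2 cells double-stably expressing hCAR and a CYP2B6-2.2kb reporter, together with 50 nM CITCO (final). After 24 h at 37 C, luciferase activity was measured by luminescence.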
Structure (SMILES),Potency [1],outcome [2],outcome [3],Potency [4],outcome [5],Potency [6],Potency [7],outcome [8],Potency [9],outcome [10],Potency [11],"activity change, positive = activation [12]",outcome [13],Potency [14],Potency [15],outcome [16],Potency [17],Potency [18],Potency [19],Potency [20]
CCCCCC[C@@H](CCC)C(=O)O,inactive,inactive,inactive,inactive,inactive,inactive,inactive,inactive,inactive,inactive,inactive,-23% [at 42.5 µM],inactive,inactive,inactive,–,–,–,–,–
CCCCCCCCCCCCCCCCCC(=O)OCCCCCCCCCCCCCC(C)C,inactive,inactive,inactive,–,inactive,–,–,inactive,–,–,inactive,–,inactive,inactive,inactive,inactive,inactive,–,–,–
Oc1cc(O)c2c(c1)O[C@H](c1ccc(O)c(O)c1)[C@H](O)C2,inactive,inactive,inactive,–,inactive,–,–,inactive,–,–,inactive,–,–,inactive,inactive,–,inactive,–,–,–
CSc1ccc(C=O)cc1,inactive,inactive,–,–,inactive,–,–,inactive,inactive,inactive,inactive,–,inactive,inactive,inactive,–,inactive,–,–,–
CCn1c(=O)c2c(nc(/C=C/c3ccc(OC)c(OC)c3)n2C)n(CC)c1=O,–,inactive,inactive,inactive,inactive,inactive,inactive,inactive,inactive,inactive,inactive,-35.7% [at 42.5 µM],–,1.69 µM (active),inactive,inactive,inactive,inactive,21.1 µM (active),–
O=C(O)C(O)[C@H](O)[C@@H](O)[C@H](O)[C@H](O)CO (some centres undefined),inactive,inactive,–,inactive,inactive,–,inactive,inactive,inactive,inactive,inactive,-30.1%,inactive,–,inactive,inactive,inactive,–,–,inactive
CCOC(=O)Nc1ccc2c(c1)N(C(=O)CCN1CCOCC1)c1ccccc1S2,inactive,inactive,–,inactive,inactive,–,–,inactive,–,–,inactive,–,inactive,inactive,inactive,–,inactive,–,–,–
Nc1nc2c(ncn2CCC(CO)CO)c(=O)[nH]1,inactive,inactive,inactive,–,inactive,inactive,inactive,inactive,inactive,–,inactive,-1.99% [at 42.5 µM],inactive,inactive,inactive,inactive,inactive,–,inactive,–
C1COCCO1,inactive,inactive,inactive,–,inactive,inactive,inactive,–,inactive,inactive,inactive,5.15%,–,inactive,inactive,inactive,inactive,–,inactive,–
